From PubChem BioAssay
The source made the active and inactive calls. Unless noted, how the calls were made is not given here.

How the values were obtained:
[1] = compounds binding Alexa647 anti-His antibody – biochemical, small-molecule microarray, 635 nm fluorescence, artefact control for SMM control protein annotation, primary screen (AID 1128); settings: higher = more signal;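 further: score merges feature fluorescence with signal-to-noise for each printed compound spot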
[2] = system: Human papillomavirus type 1a E7 protein (residues 1-88); assay: HPV1a E7 small-molecule binders, primary screen, biochemical, small-molecule microarray, residues 1-88, 635 nm (AID 1129); settings: small-molecule microarray binding, fluorescence 635 nm; higher = more signal
[3] = molecular target: Focal adhesion kinase 1 (Homo sapiens) (UniProt Q05397); assay: PTK2 protein binding on printed compound slides – biochemical, small-molecule microarray, 635/667 nm fluorescence, BSA, DTT, primary screen (AID 1130); settings: 635 nm fluorescence, higher = more signal;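 further: composite of spot emission at 667 nm and signal to noise over triplicate slides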
[4] = system: Fibrinogen (Alexa647-labelled); assay: Alexa647-fibrinogen binding to printed small molecules – biochemical, small-molecule microarray, 635/667 nm fluorescence, artefact control for SMM control-protein annotation, profiling panel (AID 1131); settings: fibrinogen-A647 binding fluorescence, higher = more signal;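 further: z-score merges 667 nm fluorescence with per-spot signal-to-noise over triplicate slides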
[5] = molecular target: Follistatin (Homo sapiens) (UniProt P19883); assay: FST protein binding to printed compounds – biochemical, small-molecule microarray, 635/667 nm fluorescence, primary screen (AID 1132); settings: 635 nm fluorescence, higher = more signal
[6] = molecular target: Fibroblast growth factor 2 (Homo sapiens) (UniProt P09038); assay: basic fibroblast growth factor binding to printed compounds – biochemical, small-molecule microarray, 635/667 nm fluorescence, primary screen (AID 1133); settings: FGF2, fluorescence 635/667, higher = more signal
[7] = JC-1 mitochondrial potential readout, lung cancer cells – cell-based, A549, JC-1 fluorescence, basal, 24 h, 100 nL, profiling panel (AID 1138); settings: higher = more signal;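 further: A549 lung adenocarcinoma cells under basal conditions with no added stimulus; test concentration not given here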
Lefty1 = Lefty1 protein binding to printed compounds – biochemical, small-molecule microarray, 635/667 nm fluorescence, primary screen (AID 1139); settings: fluorescence 635/667, higher = more signal
[8] = system: wheat germ agglutinin (Triticum aestivum), Alexa647-labelled; assay: Alexa647-WGA lectin binding to printed small molecules – biochemical, small-molecule microarray, 635/667 nm fluorescence, artefact control for SMM control-protein annotation, profiling panel (AID 1140); settings: WGA-A647 binding, 635 nm fluorescence, higher = more signal;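 further: score merges 667 nm feature emission with signal to noise over triplicate slides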
[9] = molecular target: Luciferin 4-monooxygenase (Photinus pyralis) (UniProt P08659); assay: inhibition of purified Photinus pyralis luciferase – biochemical, luminescence, purified enzyme, 2006 set, primary screen (AID 1141); settings: purified firefly luciferase, SteadyGlo luminescence, 30 min; higher = more signal, called active from +8 up or from −8 down;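 further: cell-free assay with purified firefly luciferase at 100 ng per well in PBS; test concentration not given here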
[10] = system: Wnt5a (protein binding on small-molecule microarray); assay: small molecules binding Wnt5a protein – biophysical, small-molecule microarray, 635/667 nm fluorescence, primary screen (AID 1142); settings: 635 nm fluorescence, higher = more signal;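 further: fluorescence read at 667 nm with signal to noise per printed feature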
[11] = ATP-based viability of Huh7 replicon cells – cell-based, CellTiter-Glo luminescence, basal, 48 h, cytotoxicity control for HCV replication inhibitor project, primary screen (AID 1143); settings: higher = more signal, called active from +8 up or from −8 down;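 further: Huh7 hepatoma cells carrying a hepatitis C replication reporter with no stimulus; test concentration not given here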
[12] = Pseudomonas biofilm growth suppression – PAO1 strain, BacTiter-Glo luminescence, LB-PBS, primary screen (AID 1144); settings: P. aeruginosa PAO1 biofilm, 12 h, higher = more signal
[13] = basal CRE-LacZ reporter activity in PC12 – cell-based, unstimulated, primary screen (AID 1145); settings: no forskolin, luminescence, 4.5 h, higher = more signal, called active from +8 up or from −8 down
[14] = forskolin-driven CRE-LacZ activity in PC12 – cell-based, CRE-LacZ reporter, forskolin-stimulated, primary screen (AID 1146); settings: luminescence, 4.5 h, higher = more signal, called active from +8 up or from −8 down;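 further: PC12 cells with 6xCRE LacZ reporter stimulated by forskolin 10 µM; beta-galactosidase reporter signal reflecting CREB driven transcription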
[15] = molecular target: Streptavidin (Streptomyces avidinii) (UniProt P22629); assay: compounds binding control protein streptavidin – biophysical, small-molecule microarray, 635/667 nm fluorescence, artefact control for SMM compound annotation, primary screen (AID 1147); settings: higher = more signal;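 further: signal reflects streptavidin binding to arrayed compounds as a control protein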
[16] = probe aInhba binding on compound microarray – biochemical, small-molecule microarray, 635/667 nm fluorescence, primary screen (AID 1148); settings: higher = more signal;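 further: score merges 667nm spot fluorescence with signal-to-noise for antibody binding to printed compounds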
Torsin-1A (Homo sapiens) [17] = molecular target: Torsin-1A (Homo sapiens) (UniProt O14656); assay: TOR1A wild-type binding on microarray – cell lysate, small-molecule microarray, lysate, 635/667 nm, primary screen (AID 1149); settings: COS7 hTOR1A-WT lysate, 635 nm fluorescence, higher = more signal
Torsin-1A (Homo sapiens) [18] = molecular target: Torsin-1A (Homo sapiens) (UniProt O14656); assay: torsin A mutant lysate binding on microarrays – cell lysate, small-molecule microarray, COS7 lysate, 635/667 nm fluorescence, primary screen (AID 1150); settings: COS7 hTOR1A mutant lysate, 635 nm fluorescence, higher = more signal;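 further: score pools 667 nm emission and signal to noise measuring lysate protein binding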
[19] = system: Sonic hedgehog protein (Shh); assay: Sonic hedgehog microarray binding compounds – biochemical, small-molecule microarray, 635/667 nm fluorescence, primary screen (AID 1151); settings: 635 nm fluorescence, higher = more signal;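 further: Shh protein binding to compounds spotted on small-molecule microarray slides; score combines spot fluorescence intensity with signal-to-noise across triplicate slides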

Sequence of Luciferin 4-monooxygenase (Photinus pyralis) (P08659 whole entry, looked up): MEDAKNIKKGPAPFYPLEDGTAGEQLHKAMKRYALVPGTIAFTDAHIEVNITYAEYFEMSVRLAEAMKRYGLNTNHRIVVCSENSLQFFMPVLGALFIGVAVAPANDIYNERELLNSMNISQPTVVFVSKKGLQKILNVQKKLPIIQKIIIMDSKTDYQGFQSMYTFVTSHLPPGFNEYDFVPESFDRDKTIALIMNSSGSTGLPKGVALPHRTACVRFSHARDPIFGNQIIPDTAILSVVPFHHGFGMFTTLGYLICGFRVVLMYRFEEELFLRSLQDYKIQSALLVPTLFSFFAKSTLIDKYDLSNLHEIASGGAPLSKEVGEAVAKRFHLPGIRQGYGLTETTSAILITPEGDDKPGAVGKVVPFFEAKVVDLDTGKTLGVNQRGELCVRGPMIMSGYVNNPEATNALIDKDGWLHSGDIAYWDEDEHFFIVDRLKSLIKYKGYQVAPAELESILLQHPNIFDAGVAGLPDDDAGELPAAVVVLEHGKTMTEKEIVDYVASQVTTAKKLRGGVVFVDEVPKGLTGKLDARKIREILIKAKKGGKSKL
Sequence of Follistatin (Homo sapiens) (P19883 whole entry, looked up): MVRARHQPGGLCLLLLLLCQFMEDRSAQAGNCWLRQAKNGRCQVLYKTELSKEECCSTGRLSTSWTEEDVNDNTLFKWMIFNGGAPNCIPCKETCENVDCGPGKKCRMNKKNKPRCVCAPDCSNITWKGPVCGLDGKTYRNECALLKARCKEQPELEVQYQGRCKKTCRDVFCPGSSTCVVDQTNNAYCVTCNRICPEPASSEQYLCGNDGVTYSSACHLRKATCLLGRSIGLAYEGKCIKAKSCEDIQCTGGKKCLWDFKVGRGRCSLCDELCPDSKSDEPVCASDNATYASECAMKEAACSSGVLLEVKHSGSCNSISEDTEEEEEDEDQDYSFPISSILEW
Sequence of Focal adhesion kinase 1 (Homo sapiens) (Q05397 whole entry, looked up): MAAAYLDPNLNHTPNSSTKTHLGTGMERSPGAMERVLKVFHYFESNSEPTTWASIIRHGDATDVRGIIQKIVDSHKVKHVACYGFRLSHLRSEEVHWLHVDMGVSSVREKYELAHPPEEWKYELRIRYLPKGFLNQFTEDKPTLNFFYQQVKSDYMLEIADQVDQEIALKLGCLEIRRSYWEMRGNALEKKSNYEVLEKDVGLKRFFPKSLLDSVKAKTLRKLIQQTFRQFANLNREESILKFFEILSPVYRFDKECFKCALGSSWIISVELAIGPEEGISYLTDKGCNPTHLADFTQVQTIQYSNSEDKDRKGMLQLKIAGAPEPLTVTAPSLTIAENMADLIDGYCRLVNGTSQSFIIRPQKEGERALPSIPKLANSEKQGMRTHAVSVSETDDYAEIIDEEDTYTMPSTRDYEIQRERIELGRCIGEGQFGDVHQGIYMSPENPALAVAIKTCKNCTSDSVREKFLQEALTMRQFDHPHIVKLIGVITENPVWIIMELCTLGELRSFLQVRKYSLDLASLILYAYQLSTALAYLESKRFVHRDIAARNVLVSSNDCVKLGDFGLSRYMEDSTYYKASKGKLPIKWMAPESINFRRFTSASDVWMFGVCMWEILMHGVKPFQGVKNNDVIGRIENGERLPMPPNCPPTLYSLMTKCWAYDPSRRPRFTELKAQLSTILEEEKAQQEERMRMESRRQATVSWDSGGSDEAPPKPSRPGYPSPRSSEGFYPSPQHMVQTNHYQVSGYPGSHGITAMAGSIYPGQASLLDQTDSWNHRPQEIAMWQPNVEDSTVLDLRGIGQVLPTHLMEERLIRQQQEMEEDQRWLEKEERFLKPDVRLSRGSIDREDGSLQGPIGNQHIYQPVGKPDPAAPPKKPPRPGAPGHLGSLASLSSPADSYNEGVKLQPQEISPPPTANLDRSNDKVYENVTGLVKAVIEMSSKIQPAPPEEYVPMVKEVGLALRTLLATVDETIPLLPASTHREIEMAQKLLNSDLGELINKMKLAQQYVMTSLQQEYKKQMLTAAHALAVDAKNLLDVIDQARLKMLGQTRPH
Sequence of Torsin-1A (Homo sapiens) (O14656 whole entry, looked up): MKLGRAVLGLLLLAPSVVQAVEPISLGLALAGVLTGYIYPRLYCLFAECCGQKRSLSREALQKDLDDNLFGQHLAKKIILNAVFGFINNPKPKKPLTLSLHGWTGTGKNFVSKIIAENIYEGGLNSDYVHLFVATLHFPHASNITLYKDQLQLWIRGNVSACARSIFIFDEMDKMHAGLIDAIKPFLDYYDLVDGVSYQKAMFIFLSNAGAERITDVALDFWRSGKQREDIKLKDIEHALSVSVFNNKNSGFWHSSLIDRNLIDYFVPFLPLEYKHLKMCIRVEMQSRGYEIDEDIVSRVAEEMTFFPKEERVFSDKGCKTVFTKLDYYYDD
Sequence of Fibroblast growth factor 2 (Homo sapiens) (P09038 whole entry, looked up): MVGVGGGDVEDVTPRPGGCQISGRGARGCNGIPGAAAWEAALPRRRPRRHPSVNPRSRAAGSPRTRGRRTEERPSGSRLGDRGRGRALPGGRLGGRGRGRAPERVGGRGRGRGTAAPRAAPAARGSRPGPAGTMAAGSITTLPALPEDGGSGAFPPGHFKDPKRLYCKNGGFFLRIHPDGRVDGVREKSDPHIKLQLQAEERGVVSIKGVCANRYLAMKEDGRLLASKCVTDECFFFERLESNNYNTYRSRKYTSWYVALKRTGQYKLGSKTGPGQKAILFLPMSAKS
Sequence of Streptavidin (Streptomyces avidinii) (P22629 whole entry, looked up): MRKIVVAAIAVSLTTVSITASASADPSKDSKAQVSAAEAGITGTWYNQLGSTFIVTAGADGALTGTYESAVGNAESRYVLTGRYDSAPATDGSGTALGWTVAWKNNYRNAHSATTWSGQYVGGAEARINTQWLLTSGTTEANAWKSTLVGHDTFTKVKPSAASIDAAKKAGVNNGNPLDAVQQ

Row | Compound | composite z-score [1] | composite z-score [2] | composite z-score [3] | composite z-score [4] | composite z-score [5] | composite z-score [6] | z-score [7] | composite z-score (Lefty1) | composite z-score [8] | z-score [9] | composite z-score [10] | z-score [11] | z-score [12] | z-score [13] | z-score [14] | composite z-score [15] | composite z-score [16] | composite z-score (Torsin-1A (Homo sapiens) [17]) | composite z-score (Torsin-1A (Homo sapiens) [18]) | composite z-score [19]
1 | COCCOC(=O)N1C(=O)[C@@]2(c3cc(C#CCC(C(=O)OC)C(=O)OC)ccc31)[C@H](C(=O)N1CCN(c3ncccn3)CC1)[C@H]1C(=O)O[C@H](c3ccccc3)[C@H](c3ccccc3)N1[C@@H]2c1ccccc1OCCO | 1.02 | 1.2 | 0.467 | 0.997 | 1.38 | 1.29 | -0.835 | 1.54 | 0.755 | -0.291 (inactive) | 0.833 | -3.78 (inactive) | 1.13 (inactive) | -0.337 (inactive) | -0.374 (inactive) | 0.39 | 0.326 | 0.135 | 0.579 | 2.19
2 | O=C1C2C=CC(C(O)c3cccc4ccccc34)N(Nc3ccccc3F)C2C(=O)N1c1ccccc1 (stereo not given) | 1.22 | 1.25 | 0.792 | 1 | 0.829 | -0.276 | -0.968 | 0.345 | 1.4 | 1.24 (inactive) | 0.115 | -0.586 (inactive) | -0.732 (inactive) | -0.62 (inactive) | 0.276 (inactive) | 1.66 | 0.103 | 1.44 | 0.993 | -0.458
3 | CCCC[C@H]1OB(O)C[C@H]2C1=C(COC)C[C@H]1C(=O)N(C)C(=O)[C@H]12 | 0.415 | -0.292 | 0.18 | 0.144 | 0.824 | 0.846 | 0.145 | 0.896 | 0.631 | -0.656 (inactive) | 0.277 | 0.203 (inactive) | 0.573 (inactive) | 0.76 (inactive) | 0.505 (inactive) | 0.727 | -0.0093 | 0.408 | 0.301 | 1.32
4 | C=C(COC)/C(=C/C[C@H](OC(C)=O)c1ccc(CO)o1)c1cc(C(=O)OC)ccc1OC | 0.795 | 0.516 | 0.0348 | 0.255 | 0.435 | -0.1 | -0.91 | 0.57 | -0.199 | -0.769 (inactive) | 0.122 | -3.08 (inactive) | -0.261 (inactive) | 1.78 (inactive) | 1.71 (inactive) | -0.427 | -0.154 | -0.156 | 0.647 | 0.756
5 | COc1cc(COC(C)=O)ccc1OC(C)=O | -0.0364 | 0.262 | 0.661 | 0.0038 | 0.512 | 0.102 | 1.47 | 0.45 | -0.155 | -1.52 (inactive) | 1.27 | -1.68 (inactive) | -1.48 (inactive) | 1.42 (inactive) | 68.7 (active) | -0.114 | 0.257 | 0.343 | 0.141 | 0.857
6 | [N-]=[N+]=NCc1ccccc1[C@@H]1OC(c2ccc(OCCCO)cc2)=N[C@]1(Cc1ccccc1)C(=O)NCC(O)CO (stereo not given in full) | 1.9 | 1.19 | 0.443 | 0.958 | 0.973 | 1.52 | 0.529 | -1.3 | 0.718 | -0.0075 (inactive) | 0.334 | -1.58 (inactive) | 0.0756 (inactive) | 1.27 (inactive) | -0.757 (inactive) | 0.255 | 0.84 | 0.281 | 0.294 | -0.492
7 | CCOC(=O)C[C@H]1[C@H](OC(=O)c2ccc(C(=O)c3ccccc3)cc2)[C@@H](NC(=O)CC(C)C)c2cc(OCCCO)ccc2N1C(=O)c1ccc2ccccc2n1 | 1.35 | 1.21 | 0.0174 | 0.989 | 1.15 | 0.94 | 1.78 | 1.36 | 0.61 | 0.103 (inactive) | 0.188 | -0.772 (inactive) | -1.04 (inactive) | 0.469 (inactive) | -0.23 (inactive) | 1.22 | -0.003 | 0.396 | 0.15 | 1.27
8 | COCCCNC(=O)[C@@H]1c2ccccc2C(=O)N(Cc2ccccc2Cl)[C@H]1c1ccc(CO)cc1 | 3.19 | 1.17 | 0.36 | 0.381 | 1.33 | 1.04 | 2.35 | 0.753 | -0.0431 | -1.27 (inactive) | -0.0355 | -0.0743 (inactive) | 0.66 (inactive) | -0.179 (inactive) | -0.268 (inactive) | 0.128 | 0.326 | 0.494 | 0.857 | 0.861
9 | C=CCOC(=O)[C@H]1[C@@H]2C(=O)O[C@@H](c3ccccc3)[C@@H](c3ccccc3)N2[C@@H](c2ccc(OCCOC(=O)[C@H]3C[C@H]4C(=O)N[C@@H](CCCCNC(C)=O)C(=O)N4[C@H]3c3ccc(O)cc3)cc2)[C@]12C(=O)Nc1ccc(I)cc12 | 0.748 | 0.885 | 0.169 | 0.332 | 1.35 | 1.46 | -0.804 | 1.42 | 0.105 | -2.16 (inactive) | 0.413 | -1.48 (inactive) | 0.399 (inactive) | 5.04 (inactive) | 6.74 (inactive) | 0.142 | 0.098 | 0.807 | 1.01 | 2.09
10 | C=CC[C@@]12N=C(c3ccc(OCCCO)cc3)O[C@@H]1c1ccccc1N(C)C2=O | 2.16 | 1.23 | 0.338 | 0.363 | 1.52 | 1.62 | 1.26 | 0.283 | 0.65 | -4.19 (inactive) | 1.25 | -4.44 (inactive) | -0.0229 (inactive) | 0.297 (inactive) | -0.845 (inactive) | 0.248 | 0.268 | -0.0951 | 0.713 | 1.42
